# HTR5A inv ctr: inverse agonist of human HTR5A in OPRM1-OPRD1 counter-screen. HTR5A cell line, luminescence, inverse agonism. AID 504634. inhibition, % at 9.3 µM. hit rate 0.083% among 340,000; in the data active means inhibition mostly above about 23%, no sharp cut-off; inactive means mostly below about 18%;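 further: 0% = cells with DMSO and 100% = no-cell wells with DMSO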
# MIN6 prolif: induces beta-cell replication in MIN6 cells; hit rate 0.29% among 330,000; AID 2380; MIN6 cells proliferation, ATPlite luminescence, 48 h; cells starved in 0.2% serum; 100% = growth in 10% serum; proliferation, % at 10 µM;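 active means compounds whose signal lies at least 3.5 SD above the mean of all wells on their plate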;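 further: 0% = DMSO-treated cells in low-serum medium and 100% = 10% serum control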
# MOR-DOR inv ag: inverse agonist of human OPRM1-OPRD1 heterodimerization | P35372+P41143 | cell-based MOR-DOR heterodimer luminescence, inverse agonism | inhibition, % at 9.3 µM | hit rate 0.21% among 340,000 | AID 504357; in the data active means inhibition above about 22%, passing the limit was not always enough;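 further: 0% = cells with DMSO and 100% = wells without cells with DMSO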
# Target sequence (P35372 whole entry, looked up): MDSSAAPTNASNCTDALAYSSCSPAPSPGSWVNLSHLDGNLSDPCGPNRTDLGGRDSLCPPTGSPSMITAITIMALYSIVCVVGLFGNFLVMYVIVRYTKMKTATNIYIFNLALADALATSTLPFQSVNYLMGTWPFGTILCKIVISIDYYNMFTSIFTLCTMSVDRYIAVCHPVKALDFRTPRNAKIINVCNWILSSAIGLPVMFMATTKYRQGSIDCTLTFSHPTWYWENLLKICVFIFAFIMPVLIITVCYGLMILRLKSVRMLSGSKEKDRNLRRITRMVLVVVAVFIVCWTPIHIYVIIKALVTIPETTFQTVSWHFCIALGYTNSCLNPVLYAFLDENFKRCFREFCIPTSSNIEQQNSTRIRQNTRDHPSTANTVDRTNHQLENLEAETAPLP
# Target sequence (P41143 whole entry, looked up): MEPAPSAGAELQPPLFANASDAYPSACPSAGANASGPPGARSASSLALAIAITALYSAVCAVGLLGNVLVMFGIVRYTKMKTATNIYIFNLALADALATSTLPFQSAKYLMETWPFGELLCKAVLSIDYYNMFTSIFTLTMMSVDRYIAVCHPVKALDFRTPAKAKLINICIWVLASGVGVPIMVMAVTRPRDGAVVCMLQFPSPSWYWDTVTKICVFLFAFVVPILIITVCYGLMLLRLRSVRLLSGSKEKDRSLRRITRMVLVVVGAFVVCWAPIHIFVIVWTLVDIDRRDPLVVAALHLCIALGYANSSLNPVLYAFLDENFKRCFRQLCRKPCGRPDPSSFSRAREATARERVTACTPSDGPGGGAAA
# p-CIP stab down: compounds decreasing mouse p/CIP protein stability; Q05BA5; F442A p/CIP-EGFP cells, EGFP fluorescence, 16 h; decrease of EGFP signal, % at 10 µM; hit rate 0.01% among 290,000; AID 1984;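 active means EGFP signal decrease of at least 30% at 10 µM or well 3 SD below plate mean, unless failing retest; inactive means the rest, including hits failing retest or dose response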
# HTR5A ag ctr: counter-screen for OPRM1-OPRD1 agonists: human HTR5A agonism. P47898. HTR5A agonist assay, luminescence, cell-based. activation, % at 9.3 µM. hit rate 0.61% among 340,000. AID 504692; in the data active means activation mostly above about 9.5%, no sharp cut-off; inactive means mostly below about 7.6%;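 further: 0% = cells with vehicle only and 100% = reference agonist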
# MOR-DOR ag: OPRM1-OPRD1 heterodimerization agonism; P35372+P41143; cells, luminescence; hit rate 0.3% among 340,000; activation, % at 9.3 µM; in the data active means activation above about 18%;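 further: 0% = vehicle-treated cells and 100% = reference agonist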
# * hit, by the source's call; i = inactive; . = no result given. Shown are actives, neighbours in structure and some others; about 1.4% of the full set was active somewhere.
SMILES,HTR5A inv ctr,MIN6 prolif,MOR-DOR inv ag,p-CIP stab down,HTR5A ag ctr,MOR-DOR ag
CCOc1ccc(NC(=O)Nc2c(C)n(C)n(-c3ccccc3)c2=O)cc1,15,3,6,1,-4,-1
CCSc1nnc(Cn2c(=O)sc3ccccc32)n1-c1ccc(OC)cc1,10,-1,16,5,-4,-3
COc1ccc(Nc2nc(S(=O)(=O)c3ccc(C)cc3)c(Cl)s2)cc1,-35,-5,-66,-1,13*,9
COc1cccc(CNC(=O)c2cccc(S(=O)(=O)N3CCN(Cc4ccccc4)CC3)c2)c1,11,.,14,.,-1,-4
Cc1cc(NC(=O)CN2CCN(S(=O)(=O)c3ccc4ccccc4c3)CC2)no1,-36,-1,-28,6,10*,5
Cc1ccc(Cn2c(N)c(S(=O)(=O)c3cccs3)c3nc4ccccc4nc32)cc1,-7,-1,-12,-8,3,2
O=C(c1ccc(OC2CCN(Cc3ccc(F)cc3)CC2)cc1)N1CCCC1,-38,2,2,-1,10*,0
Cc1noc(C)c1S(=O)(=O)Nc1ccc2c(c1)CC(=O)N([C@H](C)CO)C[C@H](C)[C@@H](CN(C)CC1CC1)O2,7,4,9,.,7,-2
O=C(C1Cc2ccccc2CN1C(=O)c1ccccc1)N1CCN(c2ccccc2)CC1 (stereo unspecified),-32,-2,16,7,-2,-3
CC1(c2ccccc2)NC(=O)N(CC(=O)N2CCN(S(=O)(=O)c3cccc(C(F)(F)F)c3)CC2)C1=O (stereo unspecified),-7,.,14,.,3,-3
COC(=O)c1nc2nc(-c3cccs3)cc(C(F)(F)F)n2n1,-30,-1,2,-9,11*,0
O=C(c1ccc(CS(=O)c2ccc(F)cc2)o1)N1CCN(C2CCCCC2)CC1 (stereo unspecified),9,-4,-3,2,2,1
O=C(NCc1ccco1)C1CCN(S(=O)(=O)c2cccc3cccnc23)CC1,-10,3,4,-9,3,-1
CCC(C)Sc1cc(-c2nc3ccc(C)cn3c2NCc2ccccc2)ccc1OC (stereo unspecified),10,.,-124,.,16*,21*
Cc1ccc(S(=O)(=O)Nc2c(NC3CCCCC3)c3ccccc3oc2=O)cc1,4,0,-1,-2,13*,0
CCN(c1ccccc1)S(=O)(=O)c1ccc(Cl)c(NC(=O)c2ccc(=O)[nH]n2)c1,-30,-1,-15,.,12*,4
O=C(Nc1cc(Sc2ccccn2)cc([N+](=O)[O-])c1)c1ccc(Cl)cc1,-22,-4,-134,-20,19*,29*
Cc1c(Nc2cc(Cl)c3nonc3c2[N+](=O)[O-])c(=O)n(-c2ccccc2)n1C,33*,-5,46*,-6,-13,-9
CCCCOc1ccc(C2OC34CCCCC3C(C#N)(C#N)C2(C#N)C(=N)O4)cc1 (stereo unspecified),-10,9.8*,-2,-9,10,0
O=C(CN1C(=O)NC2(CCCCCC2)C1=O)NCCc1ccc(F)cc1,-5,2,-2,.,2,1
CC(=O)c1ccc(NC(=O)CSc2ccsc2[N+](=O)[O-])cc1,-22,.,10,-14,9.4*,-2
Cn1c(SCC(=O)c2ccccc2)nc2cccnc21,12,0,-11,3,9.7*,2
CC(C)c1ccc(S(=O)(=O)/N=C2\C=C(NS(=O)(=O)c3ccccc3)C(=O)c3ccccc32)cc1,15,.,30*,4,-6,-5
CCc1ccc(-c2nc(CSCC(=O)NC3CC3)c(C)o2)cc1,14,6,17,2,-4,-3
C#CCOCCOCCOCCNc1nc(N2CCOCC2)nc(N2CCN(C(=O)CCCCCCCCCCNC(=O)[C@@H](CCSC)n3cc(CCO)nn3)CC2)n1,-2,-3,2,.,14*,0
SMILES,HTR5A inv ctr,MIN6 prolif,MOR-DOR inv ag,p-CIP stab down,HTR5A ag ctr,MOR-DOR ag
CC1=C(C(=O)NCc2ccc(Cl)cc2)C2(CCC(C)CC2)OC1=O (stereo unspecified),-2,-3,-15,-7,1,3
O=C(N/N=C/c1ccco1)c1ccc(NC(=O)c2ccccc2Cl)cc1,-2,-1,10,-6,1,-2
COc1ccccc1C(=O)OCc1c(-c2ccccc2)ncc2ccccc12,-1,-5,0,.,0,0
CCOC(=O)C(=CNc1ccc(C(F)(F)F)cc1)C(=O)OCC,-20,-2,-23,-5,0,4
NS(=O)(=O)c1ccc(CCNC(=O)CNC(=O)c2ccc(Br)o2)cc1,5,2,1,.,-1,0
Cc1cc(S(=O)(=O)NCc2ccc3c(c2)OCO3)ccc1F,-26,-4,7,-8,-4,-1
O=C(Nc1cc(Sc2ccccn2)cc([N+](=O)[O-])c1)c1cccc(Cl)c1,-2,0,-23,-4,1,4
COc1ccc(/C=N\NC(=O)c2ccc(Cn3cc(Br)c([N+](=O)[O-])n3)o2)c(OC)c1C,-25,0,3,-11,11*,-1
CC(C)(C)c1ccc(C(=O)c2c[nH]c(C(=O)NCCc3ccccn3)c2)cc1,-26,-3,8,-17,9.4*,-2
CC(C)(C)OC(=O)C[C@H]1C/C=C\C[C@@H](CC(=O)NCCO)C(=O)N[C@H](C(C)(C)C)COC1=O,11,1,15,.,-3,-3
OCCN=C1CCCc2c1[nH]c1ccc(Cl)cc21,-7,-4,-15,8,13*,3
CN(C)CCNCCCNc1c2ccccc2nc2cccc([N+](=O)[O-])c12,-17,.,-3,.,4,1
Cc1cc(C(=O)OCC(=O)Nc2ccc(S(N)(=O)=O)cc2)c2ccccc2n1,8,1,13,62*,-1,-3
CC(C)Oc1ccc(C(=O)OCC(=O)c2ccc[nH]2)cc1,13,-5,-9,.,-5,2
CC1C(=O)Nc2ccc(S(=O)(=O)N3CCN(c4cccc(C(F)(F)F)c4)CC3)cc2NC1=O (stereo unspecified),-44,-3,0,-8,6,0
O=C(NCCc1ccccn1)c1ccc(OC2CCN(CCc3ccccc3)CC2)cc1,-2,-2,-79,0,1,15
O=C(CN1C(=O)NC2(CCCC2)C1=O)N1CCN(S(=O)(=O)c2ccccc2[N+](=O)[O-])CC1,-7,-2,-6,.,9.5*,1
CC(=C/c1ccccc1)/C=N/n1c(-c2ccncc2)n[nH]c1=S,8,15*,11,-8,-6,-2
CC(=O)Nc1ccc(-n2c(C)nc(=O)c(-c3ccccc3)c2C)cc1,-4,-2,10,-6,10*,-2
